About 5,900 (2.8%) of roughly 210,000 compounds were called active. Not shown: some 5% with an inconclusive outcome. The list comes from a sample in which actives are over-represented; it also holds similar structures and randomly drawn compounds. A number with no mark means an inactive call. The call rests on the fitted dose curve; in most records, active means well fitted activation curve with a large enough effect; inconclusive means small, poorly fitted or top-dose-only effect; inactive means no such curve, though single readings can be large or run the other way.
Assay: qHTS Assay for Enhancers of SMN2 Splice Variant Expression; further: nearly all actives have a fitted effect of over 55% in size; on activity change, positive = activation: % of control where 0% means no effect
Conditions: HEK293 SMN2-luciferase splicing reporter, luminescence, 30-36 h; series mostly up to 46.1 µM; activity change, positive = activation: at the top concentration
Method in brief: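 HEK293 cells carry an SMN2 minigene-luciferase reporter in which exon 7 inclusion puts luciferase in frame. Cells were seeded at 2000 cells/well, attached for 10-12 hours, then exposed to compounds for 30-36 hours at 37C before ONE-Glo luminescence.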
Potency means the concentration at half of the fitted maximal effect.

Structure (SMILES) | activity change, positive = activation | Potency
O=C1CCN(C(=S)NCCc2ccccc2)CC1 | -4.5% | –
O=C(CSc1ccccc1)Nc1ccc(NC(=O)c2ccco2)cc1 | 3.71% | –
O=[N+]([O-])c1ccccc1N/N=C1\CCc2ccccc21 | – | 11.2 µM (active)
CCNS(=O)(=O)c1ccc(NC(=O)CSc2nc(-c3ccco3)cc(C(F)(F)F)n2)cc1 | -10.1% | –
Cc1nc(NC(=O)C2CCCCC2)sc1C | – | 20 µM (active)
CC(=O)Cc1nsc(NC(=O)c2csc3c2CCCC3)n1 | 4.95% | –
C=CCNc1cnn(-c2ccc(C)cc2)c(=O)c1Cl | – | 11.2 µM (active)
Cc1ccc(NC(=O)CN2c3ccccc3S(=O)(=O)c3ccccc32)cc1F | -8.12% | –
COc1ccc(C(=O)NCc2cn3ccccc3n2)cc1 | -14% | –
CC(C)CNC(=S)Nc1ccc(F)cc1 | 26.9% | –
O=C(Nc1nnc(CCc2ccccc2)s1)C1CCCO1 (stereo not given) | 49.4% | –
O=C1CC(c2ccc(F)cc2F)c2cc3c(cc2N1)OCO3 (stereo not given) | 1.33% | –
O=C(Nc1ccc(O)c(-c2nc3ccccc3o2)c1)c1ccc(-c2cccc(Cl)c2)o1 | -8.85% | –
Cc1ccc(C(=O)Nc2ccc(C(=O)O)cc2)cc1S(=O)(=O)Nc1ccccc1 | -7.6% | –
Cc1ccc(NS(=O)(=O)c2ccc3c(c2)CC(=O)N3)cc1Cl | -6.22% | –
CCN(CC)S(=O)(=O)c1ccc(C(=O)N=c2sc3cccc(OC)c3n2C)cc1 | -4.59% | –
CN(Cc1ccccc1)C(=O)c1cn(C)c2ccc(S(=O)(=O)N3CCCCC3)cc2c1=O | 1.18% | –
CCOc1ccccc1C(=O)NC1(C(F)(F)F)C(=O)Nc2c1c(=O)[nH]c(=O)n2-c1ccc(F)cc1 (stereo not given) | -3.45% | –
CC(=O)c1cccc(NC(=O)Nc2ccc(C)cc2)c1 | -13.7% | –
COc1ccc(NC(=O)c2ccc3oc(=O)c(S(=O)(=O)c4ccc(F)cc4)cc3c2)c(OC)c1 | 1.42% | –
COc1ccccc1N1CCN(C(=O)c2cc(-c3ccc(Cl)c(Cl)c3)on2)CC1 | 7.06% | –
O=C(NCC1CCC(C(=O)O)CC1)OCc1ccccc1 (stereo not given) | -2.66% | –

Structure (SMILES) | activity change, positive = activation | Potency
N/C(=N\OC(=O)Cc1ccc([N+](=O)[O-])cc1)c1ccccn1 | 12.1% | –
COc1ccc(-c2noc(COc3ccc(Cl)c(C)c3)n2)cc1 | -34.9% | –
C/C=C(\C)C(=O)O[C@H]1CC(C)=C2C(=O)C=C(C)C2[C@@H]2OC(=O)[C@@](C)(OC(=O)C=C(C)C)C21 (stereo not given in full) | 17.7% | –
O=c1[nH]c(CN2CCOCC2)nc2cc(Cl)ccc12 | -2.49% | –
O=C(Cc1nn[nH]n1)NCCC1=CCCCC1 | 19.6% | –
CCOC(=O)c1ccc(NC(=O)CC2C(=O)N(c3cccc(OC)c3)C(=O)N2C2CCCCC2)cc1 (stereo not given) | 1.93% | –
Cc1ccc(S(=O)(=O)N2CCc3cc(C(=O)Nc4ccc(Cl)cc4C)ccc32)cc1 | -7.76% | –
N#Cc1ccc(-c2cccs2)nc1SCc1ccc(Br)cc1 | 0.274% | –
Cc1ccc(-c2cn3cc(C)ccc3n2)cc1 | -85.6% | –
COc1cc(CCC(=O)OCC(=O)Nc2cccc(S(N)(=O)=O)c2)cc(OC)c1OC | -9.52% | –
COc1ccccc1-c1cc(C(=O)N2CCCCC2)no1 | – | 14.1 µM (active)
COC(=O)c1cn(-c2ccccc2)nc1-c1cccnc1 | -22% | –
CCOc1cc(C2c3c(-c4ccc(Br)cc4)n[nH]c3C(=O)N2c2ccc(Cl)cc2)ccc1O (stereo not given) | -31.4% | –
O=C(NCCc1ccccc1)c1ccc2c(c1)N(Cc1ccccc1)C(=O)c1ccccc1S2(=O)=O | 4.46% | –
CCn1cc(C(=O)N2CCN(c3cc(C)ccc3C)CC2)c(=O)c2cc(S(=O)(=O)N(C)C3CCCCC3)ccc21 | -12.9% | –
Cc1ccc(C(=O)CS(C)(=O)=O)cc1 | 12.3% | –
O=C(CCSc1ccccc1)N1CCN(c2ccccc2F)CC1 | – | 11.2 µM (active)
O=C(NCCc1c[nH]c2ccccc12)c1cc2ccccc2oc1=O | – | 17.8 µM (active)
Cc1nc2ccccc2cc1C(=O)N/N=C/c1ccc([N+](=O)[O-])cc1 | -19.1% | –
O=C(NCN1CCN(CCO)CC1)c1cnccn1 | -4.84% | –
Cc1ccc(SCC(=O)Nc2ncc(C)s2)cc1 | -10.3% | –
FC(F)Oc1ccc(NC(=S)NCc2ccco2)cc1Cl | 22.7% | –

Structure (SMILES) | activity change, positive = activation | Potency
COc1ccc(OC)c(NC(=O)/C=C/c2ccc(C)o2)c1 | -0.29% | –
CCOC(=O)c1c(NC(=O)Cc2coc3ccc(CC)cc23)sc2c1CCC2 | -0.233% | –
O=c1c(-c2ccccc2)coc2c(CN3CCOCC3)c(O)ccc12 | -18.2% | –
COc1ccc(CCNC(=O)CCCn2c(=O)c3ccccc3n(Cc3ccc(C)cc3)c2=O)cc1OC | -6.14% | –
CCn1cc(C(=O)NCc2ccccc2)c(=O)c2cc(S(=O)(=O)N3CCCCC3)ccc21 | 0.829% | –
Cc1ccc(-c2csc(NC(=O)c3cccs3)n2)cc1 | – | 11.2 µM (active)
COc1cc(/C=C/CO)cc(OC)c1O[C@@H]1O[C@H](CO)[C@@H](O)[C@H](O)[C@H]1O | 11% | –
COc1ccc(CCNCc2c(C(=O)O)c(C)n(Cc3cccc(C)c3)c2C)cc1OC | 2.2% | –
Cc1cc(C(=O)OCC(=O)Nc2nnc(C(C)C)s2)c2ccccc2n1 | 10.4% [at 1.84 µM] | –
Cc1cccc(-c2noc(-c3ccc(F)cc3)n2)c1 | – | 11.2 µM (active)
COc1ccccc1Nc1cc(C(=O)NCCCN(C)C2CCCCC2)c2ccccc2n1 | -53.1% | –
O=c1c(Cl)c(NC2CC2)cnn1-c1ccccc1 | 19.1% | –
OC(COc1ccc2ccccc2c1)CN1CCOCC1 (stereo not given) | – | 14.1 µM (active)
O=C(Nc1ccc(OC(F)(F)F)cc1)c1cc2c(=O)n3ccccc3nc2s1 | 4.24% | –
O=C(Cc1ccccc1)NNC(=O)C1CCN(c2ncccn2)CC1 | 4.38% | –
c1ccc(-c2noc(-c3cccs3)n2)nc1 | – | 2.82 µM (active)
Cc1noc(C)c1/C=N/Nc1ccc2ccccc2n1 | – | 14.1 µM (active)
COc1cccc(OCC(=O)Nc2ccccc2C(N)=O)c1 | – | 11.2 µM (active)
Cc1ccc2nc3c(cc(C(=O)NC4CCCCC4)c(=N)n3C(C)C)c(=O)n2c1 | -15% | –
N/C(=N\OC(=O)c1cc(-c2ccccc2)nc2ccccc12)c1ccncc1 | -9.96% | –
COc1ccc(OC)c(N=Cc2c(O)[nH]c3ccccc23)c1 | -11.7% | –
